Experimental data from PubChem BioAssay AID1159580 (chemical genetic matrix, 2015).
Where “and” joins values, the source holds several entries; their conditions need not be identical. Equal values may be shown once. Hit rate of the full screen: of about 5,500 compounds, about 2,000 (36%) were called active. Another 18% or so got no clear call; they are omitted. No stated cut-off is given here; in the data, active means normalized growth mostly below about 0.91 (no sharp cut-off); inconclusive means no clear call, values can overlap the other calls; inactive means mostly above about 0.92. Some of the results follow.

Assay: chemical genetic growth profiling, strain panel (AID 1159580);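 further: tested at 20 µM; growth read once vehicle control cultures reached saturation at 30 °C; 1 = growth at the plate median or of vehicle wells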
Settings: S. cerevisiae deletion strains, growth OD

Measured: normalized growth

CC(C)N(CCC(C(N)=O)(c1ccccc1)c1ccccn1)C(C)C (stereo not drawn)
inactive: locus YJR066W, strain TOR1, stronger effect = lower value 0.994 | locus YJR075W, strain HOC1, stronger effect = lower value 1.02 | locus YKL009W, strain mrt4, stronger effect = lower value 0.97 | locus YKL068W, stronger effect = lower value 0.98 | locus YKL085W, strain MDH1 (second series), stronger effect = lower value 0.988 | locus YKL085W, strain MDH1, stronger effect = lower value 0.988 | locus YKR001C, strain vps1, stronger effect = lower value 0.988 | locus YLR039C, strain RIC1, stronger effect = lower value 0.972 | locus YLR058C, strain SHM2, stronger effect = lower value 0.979 | locus YLR102C, strain apc9, stronger effect = lower value 0.987 | locus YLR113W, strain HOG1, stronger effect = lower value 1.06 | locus YLR262C, strain YPT6, stronger effect = lower value 0.963 | locus YLR268W, strain sec22, stronger effect = lower value 0.999 | locus YLR330W, strain CHS5, stronger effect = lower value 0.989 | locus YLR342W, strain FKS1 (second series), stronger effect = lower value 1.02 | locus YLR371W, strain rom2, stronger effect = lower value 0.997 | locus YLR418C, strain cdc73, stronger effect = lower value 0.967 | locus YML016C, strain PPZ1, stronger effect = lower value 0.997 | locus YML032C, strain rad52, stronger effect = lower value 1.01 | locus YML124C, strain tub3, stronger effect = lower value 0.994 | locus YMR078C, strain ctf18, stronger effect = lower value 0.978 | locus YMR223W, strain ubp8, stronger effect = lower value 0.978 | locus YMR263W, strain SAP30, stronger effect = lower value 0.991 | locus YMR307W, strain GAS1, stronger effect = lower value 1.01 and 0.995 and 1.02 | locus YNL067W, strain RPL9B, stronger effect = lower value 0.973 | locus YNL128W, strain TEP1, stronger effect = lower value 1.02 and 0.999 | locus YNL153C, strain GIM3, stronger effect = lower value 0.983 and 1.03 | locus YNL175C, strain NOP13, stronger effect = lower value 0.978 and 1.02 | locus YNL183C, strain NPR1, stronger effect = lower value 1 | locus YNL197C, strain WHI3, stronger effect = lower value 1.01 and 0.977 | locus YNL224C, strain SQS1, stronger effect = lower value 0.978 and 1.01 | locus YNL233W, strain BNI4, stronger effect = lower value 0.972 | locus YNL250W, strain rad50, stronger effect = lower value 1.01 | locus YNL271C, strain bni1, stronger effect = lower value 0.996 | locus YNL298W, strain CLA4, stronger effect = lower value 0.997 | locus YNL307C, strain MCK1, stronger effect = lower value 0.999 | locus YNL322C, strain KRE1, stronger effect = lower value 0.977 and 1.02 | locus YNR052C, strain pop2, stronger effect = lower value 0.997 | locus YOL012C, strain htz1 0.863 | locus YOL147C, strain pex11, stronger effect = lower value 0.984 | locus YOR061W, strain CKA2, stronger effect = lower value 0.998 | locus YOR069W, strain VPS5, stronger effect = lower value 0.996 | locus YOR083W, strain WHI5 (second series), stronger effect = lower value 1 and 0.957 | locus YOR136W, strain idh2, stronger effect = lower value 1.01 | locus YOR144C, strain elg1, stronger effect = lower value 0.996 | locus YOR184W, strain ser1, stronger effect = lower value 0.995 | locus YOR231W, strain MKK1, stronger effect = lower value 1.02 | locus YOR316C, strain cot1, stronger effect = lower value 1 | locus YPL241C, strain CIN2, stronger effect = lower value 0.995 and 1.01 | locus YPL256C, strain CLN2, stronger effect = lower value 0.991 | locus YPR119W, strain clb2, stronger effect = lower value 0.997 | locus YPR141C, strain kar3, stronger effect = lower value 0.962 | locus YPR163C, strain tif3, stronger effect = lower value 0.989 | locus YPR167C, strain met16, stronger effect = lower value 1.01 | strain wtn01, stronger effect = lower value 0.996
active: locus YKL160W, strain elf1, stronger effect = lower value 0.139 | locus YKR026C, strain gcn3, stronger effect = lower value 0.441 | locus YKR091W, strain srl3, stronger effect = lower value 0.559 | locus YLL001W, strain dnm1, stronger effect = lower value 0.0623 | locus YLL026W, stronger effect = lower value 0.0653 | locus YLL041C, strain sdh2, stronger effect = lower value 0.411 | locus YLR027C, strain aat2, stronger effect = lower value 0.0601 | locus YLR221C, strain rsa3, stronger effect = lower value 0.0673 | locus YLR258W, strain gsy2, stronger effect = lower value 0.0927 | locus YLR262C, strain YPT6 (second series), stronger effect = lower value 0.0974 | locus YLR320W, strain mms22, stronger effect = lower value 0.104 | locus YLR342W, strain FKS1, stronger effect = lower value 0.0913 | locus YLR357W, strain rsc2, stronger effect = lower value 0.133 | locus YLR370C, strain arc18, stronger effect = lower value 0.0613 | locus YLR384C, strain iki3, stronger effect = lower value 0.0647 | locus YML120C, strain ndi1, stronger effect = lower value 0.0595 | locus YMR058W, strain fet3, stronger effect = lower value 0.0623 | locus YMR125W, strain sto1, stronger effect = lower value 0.309 | locus YMR129W, stronger effect = lower value 0.0614 | locus YMR205C, strain PFK2, stronger effect = lower value 0.193 | locus YMR231W, strain pep5, stronger effect = lower value 0.095 | locus YNL071W, strain lat1, stronger effect = lower value 0.0658 | locus YNL209W, strain ssb2, stronger effect = lower value 0.0612 | locus YNL248C, strain rpa49, stronger effect = lower value 0.0783 | locus YNL322C, strain KRE1 (second series), stronger effect = lower value 0.0713 | locus YNR049C, strain mso1, stronger effect = lower value 0.0601 | locus YOR001W, strain rrp6, stronger effect = lower value 0.0692 | locus YOR070C, strain gyp1, stronger effect = lower value 0.0654 | locus YOR080W, strain dia2, stronger effect = lower value 0.0699 | locus YOR083W, strain WHI5, stronger effect = lower value 0.227 | locus YOR106W, strain vam3, stronger effect = lower value 0.0676 | locus YOR265W, strain rbl2, stronger effect = lower value 0.0664 | locus YOR270C, strain vph1, stronger effect = lower value 0.0928 | locus YOR290C, strain snf2, stronger effect = lower value 0.0671 | locus YPL051W, strain arl3, stronger effect = lower value 0.0788 | locus YPL078C, strain atp4, stronger effect = lower value 0.0695 | locus YPL106C, strain sse1, stronger effect = lower value 0.117 | locus YPL240C, strain hsp82, stronger effect = lower value 0.278
